Only some compounds are listed: those with a hit (about 2.8% of all), similar ones and a draw of the others.
PAFAH2 FP inh = PAFAH2 enzyme inhibitors, primary screen, biochemical, fluorescence polarization, human; recombinant PAFAH2, FP-rhodamine activity probe; actives 0.99% (n = 340,000); Platelet-activating factor acetylhydrolase 2, cytoplasmic (Homo sapiens), Q99487; inhibition, % at 3.39 µM;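 active = inhibition above the mean over all tested compounds plus 3 SD, cut at about 30% in these data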;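 also: inhibitors block probe labeling of enzyme so polarization drops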
PAFAH1B2 inh = PAFAH1B2 enzyme inhibitors, primary screen, biochemical, fluorescence polarization, human. Platelet-activating factor acetylhydrolase IB subunit alpha2 (Homo sapiens), P68402. recombinant PAFAH1B2, FP-rhodamine activity probe. inhibition, % at 3.39 µM. actives 1.2% (n = 340,000);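 active = inhibition above the mean of all tested compounds plus 3 SD, cut at about 24% in these data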
pPAFAH FP inh = pPAFAH enzyme inhibitors, primary screen, biochemical, fluorescence polarization, human. AID 463082, 2010. inhibition, % at 3.39 µM. recombinant pPAFAH, FP-rhodamine probe fluorescence polarization. actives 1.5% (n = 330,000). Platelet-activating factor acetylhydrolase (Homo sapiens), Q13093;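 active = inhibition above the mean inhibition across the screen plus 3 SD, cut at about 25% in these data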;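 also: inhibitors block binding of the rhodamine activity-based probe so polarization drops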
Target sequence (Q13093 whole entry, looked up): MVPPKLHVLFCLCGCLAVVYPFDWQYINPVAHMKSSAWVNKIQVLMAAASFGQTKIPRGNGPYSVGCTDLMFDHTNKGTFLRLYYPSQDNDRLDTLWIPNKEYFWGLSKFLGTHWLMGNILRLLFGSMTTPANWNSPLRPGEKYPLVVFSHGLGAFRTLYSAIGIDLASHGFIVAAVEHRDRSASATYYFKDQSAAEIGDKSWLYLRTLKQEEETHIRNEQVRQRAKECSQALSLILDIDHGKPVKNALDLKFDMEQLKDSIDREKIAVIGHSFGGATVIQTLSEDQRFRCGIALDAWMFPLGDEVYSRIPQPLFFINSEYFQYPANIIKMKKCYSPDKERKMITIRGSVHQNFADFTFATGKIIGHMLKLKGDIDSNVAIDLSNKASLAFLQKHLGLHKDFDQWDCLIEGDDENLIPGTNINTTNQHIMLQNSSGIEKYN
PME-1 primary = PME-1 inhibitors via competitive probe labeling, primary screen, biochemical, fluorescence polarization, FP-Rh probe, HTS; Protein phosphatase methylesterase 1 (Homo sapiens), Q9Y570; inhibition, % at 5.9 µM; actives 0.53% (n = 320,000); AID 2130, 2009; recombinant PME-1;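 active = inhibition above the campaign mean of all compounds plus 3 SD, cut at about 26% in these data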;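 also: competitive labeling of PME-1 active site by serine hydrolase directed probe; inhibitors block probe labeling so polarization falls and inhibition rises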
Fam108B inh = mouse Fam108B serine hydrolase inhibitors, primary screen, counter-screen for RBBP9 inhibitor project, biochemical, fluorescence polarization | recombinant Fam108B, FP-Rh probe fluorescence polarization | inhibition, % at 9.51 µM | actives 0.33% (n = 300,000);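 active = inhibition above the screen mean inhibition plus 3 SD, computed separately per campaign, cut at about 18% in these data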;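 also: inhibitors lower polarization as less probe binds the enzyme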
PAFAH1B3 FP inh = PAFAH1B3 enzyme inhibitors, primary screen, biochemical, fluorescence polarization, human; recombinant PAFAH1B3, FP-rhodamine probe; inhibition, % at 3.39 µM; actives 0.28% (n = 340,000);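 active = inhibition above the screen-wide average of all tested compounds plus 3 SD, cut at about 25% in these data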
Target sequence (Q15102 whole entry, looked up): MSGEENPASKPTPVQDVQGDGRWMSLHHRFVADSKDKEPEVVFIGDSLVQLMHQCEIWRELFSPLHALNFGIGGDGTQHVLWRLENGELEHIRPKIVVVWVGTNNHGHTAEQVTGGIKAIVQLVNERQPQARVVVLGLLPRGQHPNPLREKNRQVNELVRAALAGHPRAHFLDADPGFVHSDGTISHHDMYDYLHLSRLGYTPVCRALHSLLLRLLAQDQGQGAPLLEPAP
PAFAH2 FP conf = PAFAH2 enzyme inhibitors, confirmation, biochemical, fluorescence polarization, human; actives 65% (n = 2,300); shares compounds with PAFAH2 FP inh; inhibition, % at 3.39 µM; recombinant PAFAH2, FP-rhodamine activity probe;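 active = mean inhibition over three repeats above a set limit taken from the earlier primary screen, cut at about 30% in these data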;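 also: inhibitor blocks binding of rhodamine activity probe so polarization falls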
Large screens that a line does not name were inactive (follow-up assays come after a bar, where shown).

COc1ccc2oc(C(=O)OCC(=O)NC3(C#N)CCCC3)c(C)c2c1	PAFAH2 FP inh 53 | PAFAH2 FP conf 38
CCN(CC)c1ccc(C(=O)Nc2cccc(F)c2)cc1	PAFAH2 FP inh 38 | PAFAH2 FP conf 42
COc1ccc(S(=O)(=O)Nc2ccc3c(c2)C(=O)N([C@H](C)CO)C[C@@H](C)[C@@H](CN(C)S(=O)(=O)c2ccc(Cl)cc2)O3)cc1	none (no result: PME-1 primary, Fam108B inh)
COc1ccccc1Nc1nc(N)nc(CSC(=S)N2CCCCC2)n1	PAFAH2 FP inh 37 | PAFAH2 FP conf inactive
O=C(COC(=O)c1ccc(F)c(S(=O)(=O)N2CCCCC2)c1)NCc1ccc(F)cc1	PAFAH2 FP inh 32 | PAFAH2 FP conf inactive
CCOc1ccc(C(=O)N2CCCN(C(=O)c3ccc(OCC)cc3)CC2)cc1	none
COc1ccc(CCNC(=O)COC(=O)/C=C/c2ccc(OC)c(OC)c2)cc1	PAFAH2 FP inh 39 | PAFAH2 FP conf inactive
O=C(CCn1c(=O)oc2ccccc21)Nc1cccc(Cl)c1	PAFAH2 FP inh 43 | PAFAH2 FP conf inactive
O=C(c1cc(-c2ccc(Cl)cc2Cl)on1)N1CCCC1	PAFAH2 FP inh 31 | PAFAH2 FP conf inactive
CS(=O)(=O)c1ccc(Cl)c(NC(=O)Cc2ccccc2F)c1	PAFAH2 FP inh 52 | PAFAH2 FP conf 30
COc1ccc(N(Cc2cc3cc(C)ccc3[nH]c2=O)C(C)=O)cc1	none
Clc1ccc(CON/C=N/c2ncnc3sccc23)c(Cl)c1	none
CCN(CC)CCCn1c2c(c(SCC(=O)Nc3cccc(C)c3C)nc1=O)CCC2	none
COC(=O)c1ccccc1NC(=O)COC(=O)c1ccc(C)c(NC(=O)c2ccco2)c1	none
CCOc1ccc2[nH]c(=O)c(CN(Cc3nnnn3Cc3ccco3)C3CCCCC3)cc2c1	none
COc1ccc(OC)c(NC(=O)CCNS(=O)(=O)c2ccc3c(c2)oc(=O)n3C)c1	none
Cc1ccc(C(=O)n2nc(-n3cccc3)c3c(C)cc(C)nc32)cc1	PAFAH2 FP inh 49 (no result: pPAFAH FP inh, PME-1 primary, Fam108B inh) | PAFAH2 FP conf 51
O=c1cc(-c2ccccc2)[nH]n1-c1nc2ccccc2s1	PAFAH2 FP inh 42 | PAFAH2 FP conf 47
COc1ccc(C(=O)O/N=C(\C)c2nccs2)cc1	PAFAH2 FP inh 67 | PAFAH2 FP conf 60
O=C(OCc1nc(-c2ccccc2Cl)no1)c1ccco1	PAFAH2 FP inh 42 (no result: Fam108B inh) | PAFAH2 FP conf 41
COc1ccc(-c2cc(C(=O)NC(C)c3ccccn3)c3ccccc3n2)cc1OC (configuration not stated)	none (no result: Fam108B inh)
O=C(COC(=O)C1C2CC3OC(=O)C1C3C2)Nc1ccc(F)cc1 (configuration not stated)	PAFAH2 FP inh 78 | PAFAH2 FP conf 69
ClCCn1cnc2c(SCc3ccccc3)ncnc21	none (no result: pPAFAH FP inh, PME-1 primary, Fam108B inh)
CC(C)=CC(=O)OCC(=O)Nc1cc(C)ccc1C	PAFAH2 FP inh 30 | PAFAH2 FP conf inactive
CNNC(=S)Nc1cccc(SC)c1	none
CCCCC(=O)Nc1nc2c(s1)COc1ccccc1-2	none
CN(CCOc1ccccc1)C(=O)c1ccc(F)c(S(=O)(=O)N2CCOCC2)c1	none
O=C(O/N=C/c1cccc([N+](=O)[O-])c1)C1CC1	PAFAH2 FP inh 92 | PAFAH2 FP conf 78
Nc1ccc(C(=O)OCCCc2nc3ccccc3[nH]2)cc1	none
O=c1oc(-c2ccc([N+](=O)[O-])cc2)nc2ccccc12	PAFAH2 FP inh 74 | PAFAH2 FP conf 82
C=CCn1c(=O)c(C(=O)NC(C)c2ccccc2)c(O)c2ccccc21 (configuration not stated)	none
CCc1ccc(/C=C2\Oc3c(ccc(O)c3CN3CCN(CCO)CC3)C2=O)cc1	PAFAH2 FP inh 58 | PAFAH2 FP conf 39
COc1ccccc1Nc1nc(-c2sc(NC(=O)c3ccccc3)nc2C)cs1	none
O=[N+]([O-])c1cc(S(=O)(=O)N2CCCC2)ccc1O	none
S=C(NC1CCCCCC1)NC1CCCC1	none
COc1ccc(C(=O)n2nc(C)c(Br)c2C)cc1	PAFAH2 FP inh 31 | PAFAH2 FP conf inactive
Cc1cc(C)c(NC(=O)c2cc(C(=O)O)ccc2C(=O)O)c([N+](=O)[O-])c1	none
CCc1ccc(NC(=O)COC(=O)/C=C/c2ccco2)cc1	PAFAH2 FP inh 73 (no result: PME-1 primary, Fam108B inh) | PAFAH2 FP conf 73
Cc1ccc2cc(-c3noc(C4CCCCC4)n3)c(=O)[nH]c2c1	PAFAH2 FP inh 47 | PAFAH2 FP conf 51
COc1ccc(C(=O)O/N=C(/C)c2cccs2)cc1	PAFAH2 FP inh 64 | PAFAH2 FP conf 55
COc1ccc(C(=O)OCC(=O)c2ccccc2)cc1S(=O)(=O)N1CCOCC1	PAFAH2 FP inh 52 | PAFAH2 FP conf 40
CC1CC(OC(=O)C2CCN(S(=O)(=O)c3ccc(F)cc3)CC2)C(=O)O1 (configuration not stated)	none (no result: pPAFAH FP inh, PME-1 primary, Fam108B inh)
Cc1ccc(C(=O)Oc2oc(-c3ccco3)nc2C=Nc2ccc(Cl)cc2)cc1	PAFAH2 FP inh 41 | PAFAH2 FP conf inactive
CCN(CC)S(=O)(=O)c1ccc(O)c(NC(=O)CN2CCc3ccccc3C2)c1	PAFAH2 FP inh 56 | PAFAH2 FP conf 56
COc1ccc(/C=C/C(=O)OCC(=O)NCc2ccccc2Cl)cc1OC	PAFAH2 FP inh 79 (no result: PME-1 primary, Fam108B inh) | PAFAH2 FP conf 76
CC1Cc2ccccc2N1C(=O)COC(=O)c1ccc(N(C)C)cc1 (configuration not stated)	PAFAH2 FP inh 55 (no result: Fam108B inh) | PAFAH2 FP conf 55
S=c1[nH]nc(-c2ccco2)n1/N=C/C=C/c1ccco1	PAFAH2 FP inh 46 | PAFAH2 FP conf inactive
COc1cc(/C=N/NC(=O)COc2ccc([N+](=O)[O-])cc2)ccc1OCC(=O)N1CCOCC1	none
Cc1ccc(-n2c(SCC(N)=O)nc3c(c2=O)C2(CCCC2)Cc2ccccc2-3)cc1	none
Nc1ccccc1-c1nc2ccccc2c(=O)o1	PAFAH2 FP inh 30 | PAFAH2 FP conf inactive
CN(C)c1ccc(C(=O)OCC(=O)N2CCCCCC2)cc1	PAFAH2 FP inh 57 | PAFAH2 FP conf 55
CC(=O)OCCNc1cc(N2CCN(C)CC2)c2noc3c2c1C(=O)c1ccccc1-3	none (no result: pPAFAH FP inh, PME-1 primary, Fam108B inh)
O=C(COc1ccc(Br)cc1)NCCNC(=O)c1ccncc1	none
CCCC[n+]1ccn(C2=C([O-])c3ccccc3C(=O)/C2=N\S(=O)(=O)c2ccc(Br)cc2)c1	none
COc1ccc(C(=O)OCC(=O)NCCc2ccc(F)cc2)cc1S(=O)(=O)N1CCOCC1	PAFAH2 FP inh 66 (no result: PME-1 primary, Fam108B inh) | PAFAH2 FP conf 47

Screening results from PubChem.
